Assay results from PubChem BioAssay (NCI).
Compounds without any hit were thinned out: in the full panel of roughly 83,000, 20% have a hit.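 Step 1: grow cells in 96-well plates. Step 2: add test compound at a single concentration. Step 3: incubate 48 h. Step 4: record percent growth.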 Calls of active or inactive are those of the source. How the source made its calls: active means growth percent below 10; inactive means the rest.

Assays:
Experiment in all cases: NCI-60 one-dose screen, 48 h (100 = growth as untreated, 0 = no growth, -100 = all killed)
HCT-15 colon = settings: 10 µM unless noted
HT29 colon = settings: 10 µM unless noted
SNB-75 CNS = settings: 10 µM unless noted
SNB-19 CNS = settings: 10 µM unless noted
U251 CNS = settings: 10 µM unless noted
PC-3 prostate = settings: 10 µM unless noted
SK-MEL-5 melanoma = settings: 10 µM unless noted
LOX IMVI melanoma = settings: 10 µM
SK-MEL-28 melanoma = settings: 10 µM unless noted
SK-MEL-2 melanoma = settings: 10 µM unless noted
EKVX NSCLC = settings: 10 µM unless noted
SN12C renal = settings: 10 µM unless noted
UO-31 renal = settings: 10 µM unless noted
TK-10 renal = settings: 10 µM unless noted
ACHN renal = settings: 10 µM unless noted
CAKI-1 renal = settings: 10 µM unless noted
A498 renal = settings: 10 µM unless noted
CCRF-CEM leukemia = settings: 10 µM unless noted
MOLT-4 leukemia = settings: 10 µM unless noted
UACC-62 melanoma = settings: 10 µM unless noted

Measured: growth

CC1(C)OC(=O)CC1=O
inactive: HCT-15 colon 110% | HT29 colon 93.5% | SNB-75 CNS 93.5% | SNB-19 CNS 105% | U251 CNS 83.2% | PC-3 prostate 81.5% | SK-MEL-5 melanoma 98.7% | LOX IMVI melanoma 96.9% | SK-MEL-28 melanoma 109% | SK-MEL-2 melanoma 90.9% | EKVX NSCLC 96.8% | SN12C renal 105% | UO-31 renal 92.9% | TK-10 renal 87% | ACHN renal 101% | CAKI-1 renal 90.4% | A498 renal 88.9% | CCRF-CEM leukemia 89.3% | MOLT-4 leukemia 85.1%

CN(C)CCOC(=O)Nc1ccc(Cc2ccc(NC(=O)OCCN(C)C)cc2)cc1
inactive: HCT-15 colon 63.1% [100 µM] | HT29 colon 14.5% [100 µM] | SNB-75 CNS 89% [100 µM] | SNB-19 CNS 99.6% [100 µM] | U251 CNS 69.4% [100 µM] | PC-3 prostate 60.5% [100 µM] | SK-MEL-5 melanoma 54.8% [100 µM] | SK-MEL-28 melanoma 18.7% [100 µM] | SK-MEL-2 melanoma 101% [100 µM] | EKVX NSCLC 102% [100 µM] | SN12C renal 97.5% [100 µM] | UO-31 renal 68.6% [100 µM] | TK-10 renal 124% [100 µM] | ACHN renal 86.8% [100 µM] | A498 renal 126% [100 µM] | CCRF-CEM leukemia 51.3% [100 µM] | MOLT-4 leukemia 37.6% [100 µM]
active: UACC-62 melanoma 1.99% [100 µM]

O=C1C=CC(=O)C2=C1CCCC2
inactive: HCT-15 colon 92.4% | HT29 colon 109% | SNB-75 CNS 80.2% | SNB-19 CNS 92.7% | U251 CNS 95.5% | PC-3 prostate 82.7% | SK-MEL-5 melanoma 97.5% | UACC-62 melanoma 85.5% | SK-MEL-28 melanoma 108% | SK-MEL-2 melanoma 110% | EKVX NSCLC 69.1% | SN12C renal 98.7% | UO-31 renal 70.9% | TK-10 renal 132% | ACHN renal 90% | CAKI-1 renal 79% | A498 renal 132% | CCRF-CEM leukemia 18.8% | MOLT-4 leukemia 31.1%

CC(=O)N(CCCCCCN(C(C)=O)C(C)=O)C(C)=O
inactive: HCT-15 colon 107% [100 µM] | HT29 colon 114% [100 µM] | SNB-75 CNS 87.9% [100 µM] | SNB-19 CNS 99.2% [100 µM] | U251 CNS 107% [100 µM] | PC-3 prostate 104% [100 µM] | SK-MEL-5 melanoma 104% [100 µM] | UACC-62 melanoma 97% [100 µM] | SK-MEL-28 melanoma 105% [100 µM] | SK-MEL-2 melanoma 117% [100 µM] | EKVX NSCLC 106% [100 µM] | SN12C renal 103% [100 µM] | UO-31 renal 98.1% [100 µM] | TK-10 renal 116% [100 µM] | ACHN renal 104% [100 µM] | CAKI-1 renal 98.7% [100 µM] | A498 renal 108% [100 µM] | CCRF-CEM leukemia 103% [100 µM] | MOLT-4 leukemia 113% [100 µM]

N=C(N)c1nn(C2OC(CO)C(O)C2O)c2nc[nH]c(=O)c12 (centres undefined)
active: HCT-15 colon 0.318% | SNB-75 CNS 9.13% | SNB-19 CNS 5.88% | PC-3 prostate -3.91% | SK-MEL-5 melanoma -97% | LOX IMVI melanoma -27.8% | SK-MEL-28 melanoma -53.9% | SK-MEL-2 melanoma -23% | EKVX NSCLC -0.273% | SN12C renal 6.98% | TK-10 renal -9.5% | ACHN renal -5.7% | CAKI-1 renal 1.5% | CCRF-CEM leukemia -0.754% | MOLT-4 leukemia -11.9%
inactive: HT29 colon 11.7% | U251 CNS 16% | UO-31 renal 13.1% | A498 renal 15.4%

N#Cc1ccc(OC(=O)Nc2cc(Cl)cc(Cl)c2)cc1
inactive: SNB-19 CNS 15.4% [100 µM]
active: HCT-15 colon 3.2% [100 µM] | HT29 colon 2.78% [100 µM] | SNB-75 CNS -9.78% [100 µM] | U251 CNS 4.68% [100 µM] | PC-3 prostate -9.43% [100 µM] | SK-MEL-5 melanoma -94.3% [100 µM] | UACC-62 melanoma -33.1% [100 µM] | SK-MEL-28 melanoma 5.58% [100 µM] | SK-MEL-2 melanoma -42.5% [100 µM] | EKVX NSCLC -2.41% [100 µM] | SN12C renal -14% [100 µM] | UO-31 renal 5.42% [100 µM] | TK-10 renal -4.01% [100 µM] | ACHN renal 0.368% [100 µM] | CAKI-1 renal -27.5% [100 µM] | A498 renal -19.7% [100 µM] | CCRF-CEM leukemia 2.17% [100 µM] | MOLT-4 leukemia -14.4% [100 µM]

Cn1c(=O)[nH]c2ccccc2c1=O
inactive: HCT-15 colon 101% | HT29 colon 98.4% | SNB-75 CNS 91% | SNB-19 CNS 94.3% | U251 CNS 93.6% | PC-3 prostate 130% | SK-MEL-5 melanoma 101% | UACC-62 melanoma 102% | SK-MEL-28 melanoma 117% | SK-MEL-2 melanoma 111% | EKVX NSCLC 71.6% | SN12C renal 96.4% | TK-10 renal 94.3% | CAKI-1 renal 85.3% | A498 renal 129% | CCRF-CEM leukemia 108% | MOLT-4 leukemia 122%

CCCNS(=O)(=O)c1ccc(Cl)cc1
inactive: HCT-15 colon 99.6% | HT29 colon 101% | SNB-75 CNS 93.4% | SNB-19 CNS 104% | U251 CNS 99.3% | PC-3 prostate 92.9% | SK-MEL-5 melanoma 105% | LOX IMVI melanoma 101% | SK-MEL-28 melanoma 108% | SK-MEL-2 melanoma 106% | EKVX NSCLC 91.6% | SN12C renal 103% | UO-31 renal 89.9% | TK-10 renal 106% | ACHN renal 102% | CAKI-1 renal 93.8% | A498 renal 98.9% | CCRF-CEM leukemia 100% | MOLT-4 leukemia 113%

CCN(CC)CCOC(=O)Nc1c(C(C)C)cccc1C(C)C
inactive: HCT-15 colon 106% | HT29 colon 92.8% | SNB-75 CNS 110% | SNB-19 CNS 99.6% | U251 CNS 107% | PC-3 prostate 95.5% | SK-MEL-5 melanoma 95.7% | UACC-62 melanoma 93.3% | SK-MEL-28 melanoma 111% | SK-MEL-2 melanoma 124% | EKVX NSCLC 106% | SN12C renal 105% | UO-31 renal 83.1% | TK-10 renal 105% | ACHN renal 105% | CAKI-1 renal 88.9% | A498 renal 118% | CCRF-CEM leukemia 98.4% | MOLT-4 leukemia 105%

O=[n+]1ccn([O-])c2ccccc21
inactive: HCT-15 colon 110% | HT29 colon 108% | SNB-75 CNS 92% | SNB-19 CNS 102% | U251 CNS 100% | PC-3 prostate 92.1% | SK-MEL-5 melanoma 93.2% | LOX IMVI melanoma 97.4% | SK-MEL-28 melanoma 108% | SK-MEL-2 melanoma 120% | EKVX NSCLC 104% | SN12C renal 97.4% | UO-31 renal 88.6% | TK-10 renal 98.3% | ACHN renal 104% | CAKI-1 renal 96.2% | A498 renal 81% | CCRF-CEM leukemia 17.7%

O=C(Nc1cccc(Cl)c1)c1ccc(Cl)cc1Cl
inactive: HCT-15 colon 96.3% | HT29 colon 86.5% | SNB-75 CNS 84.7% | SNB-19 CNS 96.9% | U251 CNS 90.7% | PC-3 prostate 82.2% | SK-MEL-5 melanoma 96.1% | LOX IMVI melanoma 98.5% | SK-MEL-28 melanoma 101% | SK-MEL-2 melanoma 95.6% | EKVX NSCLC 84.3% | SN12C renal 92.9% | UO-31 renal 82.7% | TK-10 renal 90.1% | ACHN renal 99.7% | CAKI-1 renal 92.2% | A498 renal 87.8% | CCRF-CEM leukemia 89.6% | MOLT-4 leukemia 87.9%

Clc1ccc(C(SCc2ccccc2)SCc2ccccc2)cc1
inactive: HCT-15 colon 97.8% | HT29 colon 90.9% | SNB-75 CNS 91.3% | SNB-19 CNS 105% | U251 CNS 88.7% | PC-3 prostate 85.9% | SK-MEL-5 melanoma 98.8% | LOX IMVI melanoma 94.3% | SK-MEL-28 melanoma 96.3% | SK-MEL-2 melanoma 103% | EKVX NSCLC 89.9% | SN12C renal 104% | UO-31 renal 90% | TK-10 renal 104% | ACHN renal 101% | CAKI-1 renal 85% | A498 renal 81.3% | CCRF-CEM leukemia 83.4%

Cc1ccccc1NC(=O)Oc1ccc(Cl)cc1C(=O)c1ccccc1
inactive: HCT-15 colon 94.1% | HT29 colon 100% | SNB-75 CNS 77.7% | SNB-19 CNS 96% | U251 CNS 87.6% | PC-3 prostate 95.2% | SK-MEL-5 melanoma 97.3% | UACC-62 melanoma 85.4% | SK-MEL-28 melanoma 106% | SK-MEL-2 melanoma 92.6% | EKVX NSCLC 96.8% | SN12C renal 88.2% | TK-10 renal 113% | ACHN renal 88.1% | CAKI-1 renal 91.7% | A498 renal 107% | CCRF-CEM leukemia 96.5% | MOLT-4 leukemia 86.3%

CCOC(=O)c1ccc(NC(=O)Nc2nccs2)cc1
inactive: SNB-75 CNS 61.5% | SNB-19 CNS 11.6% | U251 CNS 12.5% | PC-3 prostate 22.8% | LOX IMVI melanoma 11.9% | SK-MEL-28 melanoma 40.9% | EKVX NSCLC 55.5% | SN12C renal 24.7% | UO-31 renal 14.8% | TK-10 renal 31.6% | CAKI-1 renal 22.2%
active: HCT-15 colon 4.65% | HT29 colon -25.6% | SK-MEL-5 melanoma -67.3% | SK-MEL-2 melanoma -38.4% | ACHN renal 9.97% | A498 renal 7.68% | CCRF-CEM leukemia -0.276% | MOLT-4 leukemia -2.7%

NCC(O)C(O)C(O)C(O)CO (centres undefined)
inactive: HCT-15 colon 106% | HT29 colon 95.9% | SNB-75 CNS 91.8% | SNB-19 CNS 104% | U251 CNS 90.5% | PC-3 prostate 81.4% | SK-MEL-5 melanoma 101% | LOX IMVI melanoma 97.8% | SK-MEL-28 melanoma 108% | SK-MEL-2 melanoma 96.4% | EKVX NSCLC 102% | SN12C renal 96.2% | UO-31 renal 93.2% | TK-10 renal 88.5% | ACHN renal 105% | CAKI-1 renal 88.6% | A498 renal 98.6% | CCRF-CEM leukemia 89.8% | MOLT-4 leukemia 101%
